Assay results taken from PubChem BioAssay (NCI).
Compounds without any hit were thinned out: in the full panel of roughly 83,000, 20% have a hit.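 96-well plates, one dose, 48 hours. Percent growth reported; active if below 10.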 Values without a mark were called inactive. The source made the active and inactive calls.

Experiments:
Assay in all cases: NCI-60 one-dose screen, 48 h (100 = growth as untreated, 0 = no growth, -100 = all killed)
Conditions in all cases: 10 µM unless noted
HCT-15 colon = system: HCT-15 colon
HT29 colon = system: HT29 colon
SNB-75 CNS = system: SNB-75 CNS
SNB-19 CNS = system: SNB-19 CNS
U251 CNS = system: U251 CNS
PC-3 prostate = system: PC-3 prostate
SK-MEL-28 melanoma = system: SK-MEL-28 melanoma
SK-MEL-2 melanoma = system: SK-MEL-2 melanoma
SN12C renal = system: SN12C renal
UO-31 renal = system: UO-31 renal
TK-10 renal = system: TK-10 renal
ACHN renal = system: ACHN renal
CAKI-1 renal = system: CAKI-1 renal
A498 renal = system: A498 renal
CCRF-CEM leukemia = system: CCRF-CEM leukemia
MOLT-4 leukemia = system: MOLT-4 leukemia
SK-MEL-5 melanoma = system: SK-MEL-5 melanoma
UACC-62 melanoma = system: UACC-62 melanoma
LOX IMVI melanoma = system: LOX IMVI melanoma
EKVX NSCLC = system: EKVX NSCLC

| Compound | growth (HCT-15 colon) | growth (HT29 colon) | growth (SNB-75 CNS) | growth (SNB-19 CNS) [%] | growth (U251 CNS) [%] | growth (PC-3 prostate) [%] | growth (SK-MEL-28 melanoma) [%] | growth (SK-MEL-2 melanoma) [%] | growth (SN12C renal) [%] | growth (UO-31 renal) [%] | growth (TK-10 renal) | growth (ACHN renal) | growth (CAKI-1 renal) [%] | growth (A498 renal) [%] | growth (CCRF-CEM leukemia) | growth (MOLT-4 leukemia) | growth (SK-MEL-5 melanoma) | growth (UACC-62 melanoma) [%] | growth (LOX IMVI melanoma) | growth (EKVX NSCLC) [%] |
| --- | --- | --- | --- | --- | --- | --- | --- | --- | --- | --- | --- | --- | --- | --- | --- | --- | --- | --- | --- | --- |
| Cc1cc(N2CCN(c3ccnc4cc(Cl)ccc34)CC2)nc(N2CCOCC2)n1 | 73.6% | 67.6% | 88.9% | 82.6 | 93.9 | 51.9 | 104 | 105 | 86 | 44.7 | 89.9% | 86.1% | 85.9 | 37.2 | 92.3% | 66.7% |  |  |  |  |
| NC(=O)c1cc(I)ccc1NC(=O)/C=C/c1ccccc1Cl | 17.8% | 8.09% (active) | -14.5% (active) | 31.9 | 21.8 |  | 38 | 75.1 | 40.7 | 30.6 | 62.3% | 56.2% | 13 | 62.4 | -19.6% (active) | 10.4% | 3.33% (active) | 37.8 | 50.7% | 28 |
| O=C(COc1ccc(/C=C2\CSc3ccccc3C2=O)cc1)Nc1nccs1 | 84.6% | 74.7% | 87.8% | 82.1 | 83 |  | 124 | 83.5 | 95.2 | 75.7 | 85.5% | 104% | 87.5 | 159 | -66.1% (active) | -30% (active) | 142% | 85.5 | -28.3% (active) | 129 |
| COc1cccc(/C=C2\SC(=Nc3ccc(NC(C)=O)cc3)NC2=O)c1OC | 96.5% | 116% | 67.5% | 97.7 | 93.1 |  | 101 | 110 | 94.6 | 60.8 | 97.7% | 82.5% | 67.9 | 58.7 | 97.1% | 99.2% | 96.2% | 98 | 95.7% | 103 |
| O=C(Cn1cccc(Nc2ccccc2)c1=O)Nc1ccccc1 | 101% | 106% | 84.9% | 97.1 | 97.8 | 97.3 | 104 | 121 | 104 | 91.6 |  | 103% | 97.6 | 65.6 | 105% | 110% |  |  |  |  |
| NC(=NCCCOc1ccc(Cl)cc1)Nc1ccc(C(F)(F)F)cc1 | 54% | 3.11% (active) | 35.4% | 26.4 | 33 | 26.9 |  | 41.3 |  | 37.1 |  | 9.43% (active) | 60.5 | 35 | 3.2% (active) | 4.99% (active) |  |  | 9.81% (active) | 50.5 |
| N#Cc1c(N)n(CCNC(=O)c2ccccc2)c2nc3ccccc3nc12 | 111% | 104% | 116% | 119 | 115 |  | 123 | 90.3 | 120 | 89.4 | 102% | 118% | 115 | 135 | 133% | 44.7% | 132% | 103 | 113% | 123 |
| C=C1C(=O)O[C@H]2[C@H]1CC/C(C=Nc1ccc(C(F)(F)F)cc1N)=C\CC[C@@]1(C)O[C@@H]21 | 2.23% (active) | 1.96% (active) | 41.1% | 44 | 14.6 | 14.2 |  |  |  | 30.3 | 1.36% (active) | -38% (active) | 15.5 | 46.8 | -5.78% (active) | -3.3% (active) |  |  | -48.9% (active) | 31.2 |
